Among the data in PubChem BioAssay AID504710 (Sanford-Burnham Center for Chemical Genomics, 2011) are inhibition values, retold here.

Activity calls are given as the source filed them.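 How the source made its calls: active means inhibition reaching about 16% in any single replicate (limit read from the data); inactive means the rest.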

The assay deals with Hexokinase HKDC1 (Homo sapiens) (UniProt Q2TB90). The assay is described as follows: HKDC1 hexokinase inhibitors, confirmation, biochemical, single concentration (AID 504710). The following applies: recombinant HKDC1, G6PDH/diaphorase/resazurin fluorescence; at 20 µM; stronger effect = higher value. On the technique in general: Alamar Blue is a resazurin reagent that responds to reducing activity.
Hexokinase HKDC1 (Homo sapiens), sequence (Q2TB90 whole entry, looked up): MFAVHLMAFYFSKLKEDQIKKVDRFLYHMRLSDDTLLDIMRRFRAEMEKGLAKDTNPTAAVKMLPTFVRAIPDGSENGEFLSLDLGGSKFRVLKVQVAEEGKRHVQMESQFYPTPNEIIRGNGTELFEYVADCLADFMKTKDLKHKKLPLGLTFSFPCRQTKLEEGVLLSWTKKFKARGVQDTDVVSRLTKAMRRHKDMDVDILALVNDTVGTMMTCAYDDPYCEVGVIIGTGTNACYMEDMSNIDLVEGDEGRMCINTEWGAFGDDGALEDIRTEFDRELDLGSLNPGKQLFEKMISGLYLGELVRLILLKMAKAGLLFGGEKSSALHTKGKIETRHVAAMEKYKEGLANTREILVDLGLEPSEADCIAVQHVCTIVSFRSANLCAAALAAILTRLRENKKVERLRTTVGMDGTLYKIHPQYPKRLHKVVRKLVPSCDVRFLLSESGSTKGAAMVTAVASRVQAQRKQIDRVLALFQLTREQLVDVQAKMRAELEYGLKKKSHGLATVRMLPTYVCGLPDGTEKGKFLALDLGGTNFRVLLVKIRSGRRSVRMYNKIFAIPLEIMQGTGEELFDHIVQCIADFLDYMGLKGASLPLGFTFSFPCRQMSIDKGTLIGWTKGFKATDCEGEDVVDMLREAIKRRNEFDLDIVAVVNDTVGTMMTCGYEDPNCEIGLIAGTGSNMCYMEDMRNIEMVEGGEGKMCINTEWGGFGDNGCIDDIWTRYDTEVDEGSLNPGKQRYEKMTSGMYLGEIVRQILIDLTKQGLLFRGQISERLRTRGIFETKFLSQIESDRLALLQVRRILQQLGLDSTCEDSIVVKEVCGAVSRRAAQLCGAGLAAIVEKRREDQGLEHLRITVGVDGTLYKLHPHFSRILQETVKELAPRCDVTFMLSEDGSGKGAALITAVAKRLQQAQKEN
In the case of `O=c1c2ccccc2[se]n1-c1ccccc1`, the inhibition is 5.01% (active).
As for `O=C1NC(=S)N(c2ccc(F)cc2)C(=O)/C1=C\c1ccoc1`, the figure is 55.2% (active); as for `Cc1cccc(N2C(=O)NC(=O)/C(=C\c3cc(C)n(-c4sc5c(c4C#N)CCCC5)c3C)C2=O)c1C`, 54.9% (active).
As for `COC(=O)C1=C(C(=O)OC)SC2(S1)C(C(=O)OC)=C(C(=O)OC)Sc1c2ssc1=O`, the figure is -88.9% (inactive).
With `CC(=NNC(=S)N1CC2CCC(CC2)C1)c1nccs1` the figure was -42.1% (inactive).
As for `Cc1ccc2c(C)c3ccc4ccccc4c3c[n+]2c1`, the inhibition is -65.5% (inactive).
As for `COc1cc2c(cc1OC)-c1c(OC)c(OC)c(OC)c3ccnc(c13)C2=O`, the figure is 57.5% (active); as for `Cn1c(=O)c2c(nc(N/N=C/c3c(O)n(C4CCCCC4)c(=S)[nH]c3=O)n2C)n(C)c1=O`, -49.5% (inactive).
With `CCOC(=O)c1c(-n2c(C)cc(C=C3C(=O)NC(=S)NC3=O)c2C)sc2c1CCCC2` the figure was 61% (active).
As for `COc1ccc(OC)c(N2C(=O)/C(=C/c3ccco3)C(=O)NC2=S)c1`, the figure is 77.4% (active); as for `Cc1cc(/C=C2\C(=O)NC(=O)N(c3ccc(Cl)cc3)C2=O)c(C)n1-c1sc2c(c1C#N)CCCC2`, 56.4% (active); as for `CCN(CC)CCCNC(=O)c1c(O)c2ccccc2n(Cc2ccccc2)c1=O`, -37.1% (inactive).
Consider `CC(=O)OC1C2(CC3N4C(=O)C5(CO)SSC4(CC31O)C(=O)N5C)OC(C)C(C)(C)C2=O` (centres undefined), for which the inhibition is -77% (inactive).
With `Nc1c(Br)cc2c3c(cccc13)-c1ccccc1-2` the figure was 51.2% (active).

The term inhibition denotes the change of the read-out against control, counted positive when it falls.
